In the library only some 19% were active in any assay of this set; here they are far more common.
IL1B secr inh – inhibitors of inflammasome signaling (IL-1 beta secretion). THP-1 LPS/ATP IL-1B secretion, AlphaLISA, 16 h; active compounds read low. activity change, % at 57.5 µM. hit rate 4.7% among 360,000; in the data active = activity change below about -50%; inconclusive = mostly about -30% to -49%
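Secreted IL-1B measured by AlphaLISA bead assay after 16 h compound exposure of THP-1 cells; compounds (final up to 57.5 uM) added 1 h before LPS (250 ng/mL) and ATP (1.25 mM) stimulation; lower signal means less secretion.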
HT1080 IDH1KD tx – toxicity to HT-1080 IDH1 knockdown cells (counter line); HT-1080 IDH1 knockdown viability, ATP luminescence, 48 h; Potency, µM (highest dose often 46.1 µM), for inactives: top-dose activity, negative = toxicity, actives largely listed as cytotoxic; hit rate 2% among 360,000;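 also: potency is read from the fitted curve at half-maximal effect; 0% = DMSO wells and -100% = cell-free medium wells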
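Cytotoxicity counter-line: IDH1KD HT-1080, 48 h, CellTiter-Glo. Curves classed by r2, magnitude and activity.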
TDP1 cell noCPT – qHTS for Inhibitors of human tyrosyl-DNA phosphodiesterase 1 (TDP1): qHTS in cells in absence of CPT; DT40 Tdp1-/- hTDP1 cells, no CPT, ATP luminescence, 48 h; Potency, µM (doses to about 46.2 µM), for inactives: at the highest dose activity change, negative = growth inhibition, most hits filed as inhibitors; hit rate 15% among 420,000; also: potency is read from the fitted curve at half-maximal effect; nearly all actives have a fitted effect of over 55% in size
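Chicken DT40 Tdp1-/- cells complemented with human TDP1, screened without camptothecin (DMSO vehicle only), 400 cells/well. Compounds pin-transferred, cells incubated at 37 °C for at least 48 hr. Growth read as ATP-dependent luminescence (CellTiter-Glo, 30 min at RT).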
TDP1 cell CPT – growth inhibition of DT40 Tdp1-/-;hTDP1 cells with camptothecin (screen for TDP1 inhibitors) | chicken DT40 Tdp1-/-;hTDP1 cells + 20 nM CPT, ATP luminescence, 48 h | Potency, µM (titrated, usually from 46.2 µM), inactives show at the highest dose activity change, negative = growth inhibition, hits mostly inhibitors | hit rate 12% among 420,000 | AID 686979; also: potency is read from the fitted curve at half-maximal effect; nearly all actives have a fitted effect of over 55% in size
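Cell growth measured by CellTiter-Glo luminescence after a minimum 48 h, 37 C compound exposure with 20 nM CPT in Tdp1-knockout DT40 cells stably expressing hTDP1, seeded 400/well; qHTS titration format.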
HT1080-NT tox – kills 2HG-producing HT-1080-NT fibrosarcoma cells; HT-1080-NT fibrosarcoma viability, CellTiter-Glo ATP luminescence, 48 h; Potency, µM (doses to about 46.1 µM), for inactives: at the top dose activity, negative = less viability, most hits filed as cytotoxic; hit rate 1.6% among 360,000;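 also: NT is the 2HG producing partner of a matched IDH1 knockdown line; potency is read from the fitted curve at half-maximal effect; 0% = DMSO-treated cells and -100% = media-only wells without cells; nearly all actives have a fitted effect of over 55% in size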
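Toxicity toward the 2HG-producing NT line was scored as %Activity, normalised to DMSO and no-cell wells, from CellTiter-Glo luminescence after 48 hours' treatment.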
* hit, by the source's call; ? = inconclusive; . = no result shown; [ ] = another dose, or the depositor's remark. Unless noted, calls follow the shape of the dose curve; as a rule, active = well fitted curve in the direction sought with a large enough effect; inconclusive = small, poorly fitted or top-dose-only effect, or another doubt; inactive = no such curve, though single readings can be large; an effect the other way counts as inactive or inconclusive. Unless noted, % is scaled to controls: 0 for no effect and ±100 for the full control effect.

SMILES	IL1B secr inh	HT1080 IDH1KD tx	TDP1 cell noCPT	TDP1 cell CPT	HT1080-NT tox
CC1Cc2ccccc2N1C(=O)CSc1nncn1C (configuration not stated)	4.0	5.7%	-19.6%	8.2%	17.9%
Cc1nn(Cc2c(Cl)cccc2Cl)c(C)c1N	14.5	6.7%	-12.2%	-4.1%	9.3%
O=C(N/N=C/c1cccnc1)c1cccc(Cl)c1	0.7	21.5%	-12.2%	8.1%	15.2%
CC(C)N(C(=O)COC(=O)c1cccc(S(=O)(=O)N2CC3(C)CC2CC(C)(C)C3)c1)C(C)C (configuration not stated)	-17.2	-17.7%	?	23.1µM*	-0.6%
COc1ccccc1Cc1c(C2CCCCC2)nc2c3ccccc3ccn12	26.1	-18.3%	?	?	3.8%
COc1cccc(-c2cc(C(=O)Nn3cnnc3)c3ccccc3n2)c1	18.3	0.5%[9.24 µM]	-18.9%	-14.1%	?
COc1cccc(-c2cc(C(=O)NN3CCOCC3)c3ccccc3n2)c1	0.1	13.0%	4.61µM*	?	5.3%
NC(=NC(=O)c1ccccc1)N1N=CCC1c1ccccc1 (configuration not stated)	12.4	-6.3%	-16.3%	-7.0%	14.2%
CC(C)N1CCc2c(sc(NC(=O)c3nc4ccccc4s3)c2C(N)=O)C1	-9.7	-28.1%	20.6µM*	13µM*	?
Cc1ccccc1C(=O)N1CCc2c(cnc(C)c2CNC(=O)c2ccc3c(c2)OCO3)C1	.	.	-23.6%	6.2%[9.04 µM]	.
O=C(O)c1ccc(/C=C2\SC(=S)N(Nc3ccccc3)C2=O)cc1	44.2	4.61µM*	-0.1%	5.3%	?
O=C(C[C@H]1C/C=C\C[C@H](NC(=O)OCC2c3ccccc3-c3ccccc32)C(=O)O[C@@H](c2ccccc2)CNC1=O)NCCO	-8.7	-4.7%	10.3µM*	9.2µM*	-0.2%
CCc1nc(Nc2cccc(O)c2)c2oc3ccccc3c2n1	?	?	25.9µM*	?	?
COc1ccc(NS(=O)(=O)c2ccc(I)cc2)cc1N1CCN(C)CC1	.	.	29.9µM*	26.6µM*	.
COc1ccc(/C(C)=N/NC(=O)CNC(=O)COc2ccccc2)c(OC)c1	-4.2	-0.9%	1.8%	-3.8%	4.1%
CCCN(CCC)C(=O)c1cc2c(=O)[nH]c3ccc(C)cc3c2s1	?	0.7%	16.4µM*	?	-2.0%
Cc1cc(C(=O)N/N=C/c2c(C)nn(-c3ccccc3)c2C)c(C)o1	-11.9	18.2%	-19.8%	6.1%	19.2%
CCOC(=O)C(C)NC(=O)c1c(C)oc2ncn(CC(C)C)c(=O)c12 (configuration not stated)	.	.	23.1µM*	?	.
O=C(Oc1c(Cl)cc(Cl)c2cccnc12)c1cccc([N+](=O)[O-])c1	45.8	?	3.26µM*	2.91µM*	?
CCCCCc1nc2c(C#N)c(-c3ccc(Cl)cc3)ccn2n1	-15.0	-5.2%	-22.1%	-25.8%	-2.1%
Cc1cc(S(=O)(=O)NCc2nc(N3CCCC3)c3cc(Cl)ccc3n2)c(C)s1	.	.	-6.9%	-4.5%[9.04 µM]	.
O=C(Nc1cccc(Cl)c1)Nc1cc(S(=O)(=O)N2CCOCC2)ccc1N1CCCC1	-60.1*	-2.4%	23.1µM*	14.6µM*	-11.3%
CNc1nc(SC)nc(N(C)C#N)n1	?	-2.4%	0.3%	-17.9%	-0.1%
COc1ccc(OC)c(C(=O)CSc2nnc(Cc3cccs3)n2C)c1	-1.8	0.3%	-7.1%	0.2%	2.1%
C[C@@H]1CN([C@H](C)CO)C(=O)c2cc(NC(=O)Nc3ccc(F)cc3)ccc2O[C@@H](C)CCCCO[C@H]1CN(C)Cc1ccc(C(=O)O)cc1	22.2	4.5%	-33.8%	-0.3%	-1.5%
SMILES	IL1B secr inh	HT1080 IDH1KD tx	TDP1 cell noCPT	TDP1 cell CPT	HT1080-NT tox
N#CCC(=O)Nc1ccc(C(=O)OCC(=O)NNC(=O)c2cccs2)cc1	-2.9	13.3%	-0.9%	12.2%	7.8%
Cc1ccc(-c2nnc(Nc3cccc(Cl)c3)c3ccccc23)cc1S(=O)(=O)N1CCOCC1	.	.	4.11µM*	16.4µM*	.
Nc1ncc(-c2ccccc2)n1CC1CCCO1 (configuration not stated)	-25.6	-2.2%	18.4µM*	?	-2.5%
COc1ccc(CCN2C(=O)c3oc4ccc(F)cc4c(=O)c3C2c2ccc(C(C)(C)C)cc2)cc1 (configuration not stated)	.	.	3.26µM*	?	.
O=C(COc1ccc(Br)cc1)N1CCN(c2ccc([N+](=O)[O-])c(N3CCCCC3)c2)CC1	-20.4	-22.9%	20.6µM*	?	-7.5%
COc1ccc2[nH]c3c(c2c1)CCN1C(=O)C(CC(=O)NCCN2CCOCC2)C[C@H](C(=O)N2CCCCC2)[C@@]31CCc1ccccc1 (some centres not stated)	3.4	5.4%	?	?	12.7%
Cc1cccc(NC(=O)CSc2cn(CC(=O)N3CCC(C)CC3)c3ccccc23)c1C	.	.	9.2µM*	23.1µM*	.
CC(=O)c1ccc2c(c1)C1C=CCC1C(c1cc3c(cc1Br)OCO3)N2 (configuration not stated)	97.1	3.66µM*	4.61µM*	3.66µM*	5.8µM*
O=C(Nc1ccc(Br)cc1)c1cccn1-c1ncc(C(F)(F)F)cc1Cl	-23.1	11.2µM*	?	15.8µM*	?
COc1cccc(-c2cc3nc(NCc4cccnc4)n(C)c(=O)c3s2)c1	22.6	5.4%	?	?	8.5%
Clc1ccc(-c2nc3cnccn3c2Nc2ccc3c(c2)OCO3)cc1	64.1	-26.3%	20.6µM*	?	-22.0%

High-throughput results from PubChem BioAssay.
